Bioassay records as filed in PubChem BioAssay.
Only some compounds are listed: those with a hit (about 12% of all), similar ones and a draw of the others.
Sfp inh: inhibitors of Bacillus subtilis Sfp phosphopantetheinyl transferase. Biochemical Sfp PPTase activity, qHTS. hit rate 3.5% among 310,000. Q9F4F7. AID 1490. Potency, µM, hits mostly inhibitors;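 also: the enzyme is Sfp with the accession as filed and its product quenches rhodamine fluorescence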
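Compounds were incubated with enzyme (final 15 nM) for 15 min at room temperature before substrate addition started the reaction. Fluorescence at 525 nm excitation, 598 nm emission was recorded immediately and after 30 minutes.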
RORgamma inh: ROR gamma (mouse) transcription inhibition; P51450; Drosophila S2 Gal4-RORgamma UAS-luciferase reporter, 20 h; Potency, µM (series often up to 53.6 µM), actives largely listed as inhibitors; hit rate 5.4% among 310,000; AID 2551; also: nearly all actives have a fitted effect of over 60% in size
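A Gal4/UAS one-hybrid system in insect cells: metallothionein-promoter Gal4–ROR gamma fusion plus Photinus luciferase reporter. Copper sulfate 700 uM final, 20 hr ambient incubation, luminescent detection after 10 min with reagent.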
ALDH1A1 block: ALDH1A1 (human) enzyme inhibition; P00352; Potency, µM (series often up to 75.3 µM), hits mostly inhibitors; Purified ALDH1A1, NADH fluorescence, propionaldehyde substrate; hit rate 7.3% among 220,000; active = well fitted inhibition curve with a large enough effect, not every such curve was filed as active; inconclusive = small, poorly fitted or top-dose-only effect, or another doubt; inactive = no such curve, though single readings can be large or run the other way
Target sequence (P00352 whole entry, looked up): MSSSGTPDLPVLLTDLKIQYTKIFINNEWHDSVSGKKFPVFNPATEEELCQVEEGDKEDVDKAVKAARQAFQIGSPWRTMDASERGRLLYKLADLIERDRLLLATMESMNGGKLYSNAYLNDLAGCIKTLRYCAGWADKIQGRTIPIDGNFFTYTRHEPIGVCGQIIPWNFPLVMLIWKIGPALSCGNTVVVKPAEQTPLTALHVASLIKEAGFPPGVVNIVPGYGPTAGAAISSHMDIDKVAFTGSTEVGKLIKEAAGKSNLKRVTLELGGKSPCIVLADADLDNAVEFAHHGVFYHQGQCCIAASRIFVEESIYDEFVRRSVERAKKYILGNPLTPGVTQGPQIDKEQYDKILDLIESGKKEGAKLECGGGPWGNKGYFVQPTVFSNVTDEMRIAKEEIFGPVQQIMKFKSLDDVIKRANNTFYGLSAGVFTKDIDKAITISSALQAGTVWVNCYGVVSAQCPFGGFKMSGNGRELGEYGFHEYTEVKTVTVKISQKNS
PLK1 PBD block: PLK1 (human) polo-box domain binding inhibition | P53350 | Plk1 PBD binding of FITC phosphopeptide, fluorescence polarization | Potency, µM, actives largely listed as inhibitors | hit rate 2.8% among 360,000 | AID 720504; also: series mostly up to about 57 µM; nearly all actives have a fitted effect of over 65% in size
VP16 counter: counter-screen for ROR gamma inhibitors: Gal4-VP16 reporter. Potency, µM (doses to about 53.6 µM), actives largely listed as inhibitors. hit rate 3.5% among 310,000. AID 2546. Drosophila S2 Gal4-VP16 UAS-luciferase, luminescence, 20 h;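 also: Gal4-VP16 expression switched on by copper sulfate through the metallothionein promoter; nearly all actives have a fitted effect of over 50% in size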
Sfp PPTase conf: Sfp phosphopantetheinyl transferase inhibition, confirmation; shares compounds with Sfp inh; Sfp PPTase enzymatic assay, qHTS titration; Potency, µM (series often up to 114 µM), usual class: inhibitors; hit rate 79% among 380
Target sequence (Q9F4F7 whole entry, looked up): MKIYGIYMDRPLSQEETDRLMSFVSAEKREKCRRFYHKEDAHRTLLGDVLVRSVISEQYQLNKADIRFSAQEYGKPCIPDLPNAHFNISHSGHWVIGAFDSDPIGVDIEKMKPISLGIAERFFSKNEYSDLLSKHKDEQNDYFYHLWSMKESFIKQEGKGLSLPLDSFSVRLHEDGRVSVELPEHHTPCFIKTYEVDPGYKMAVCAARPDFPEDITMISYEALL
Sfp PPTase gel: Inhibits Bacillus subtilis Sfp phosphopantetheinyl transferase; shares compounds with Sfp inh; purified Sfp, gel-based phosphopantetheinylation read-out; Potency, µM, most hits filed as inhibitors; hit rate 20% among 210;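 active = potency below 100 µM; inconclusive = dose-dependent response but potency above 100 µM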;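 also: potency is an IC50 for inhibitors of Sfp transfer activity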
TbPYK inh: Trypanosoma brucei pyruvate kinase inhibition, cherry-pick confirmation | shares compounds with PLK1 PBD block | recombinant TbPYK, Kinase-Glo ATP luminescence | Potency, µM (top dose mostly 76.9 µM), actives largely listed as inhibitors | hit rate 67% among 890 | AID 720569; also: nearly all actives have a fitted effect of over 70% in size
TbPYK orthogonal: orthogonal confirmation of Trypanosoma brucei pyruvate kinase inhibitors. AID 720584. recombinant TbPYK, ADP-Glo luminescence, 60 min. Potency, µM (top dose mostly 76.9 µM), actives largely listed as inhibitors. hit rate 62% among 890. shares compounds with PLK1 PBD block; also: nearly all actives have a fitted effect of over 75% in size
A number is an active result; n = inactive; u = inconclusive; x = not tested or not shown; [ ] = dose if it differs, or a comment. Unless noted, calls follow the shape of the dose curve; as a rule, active = well fitted curve in the direction sought with a large enough effect; inconclusive = small, poorly fitted or top-dose-only effect, or another doubt; inactive = no such curve, though single readings can be large; an effect the other way counts as inactive or inconclusive.

SMILES | Sfp inh | RORgamma inh | ALDH1A1 block | PLK1 PBD block | VP16 counter | TbPYK inh | TbPYK orthogonal | others
C[C@]12CC[C@@H]3c4ccc(O)c(O)c4CC[C@H]3[C@@H]1CC[C@@H]2O | 3.16µM | u | x | u | n | 10µM | 10µM | Sfp PPTase conf=6.63µM;Sfp PPTase gel=2.06µM
CCOc1ccc2cc(C#N)c(=O)oc2c1 | n | n | x | x | n | x | x
O=C1NC(=O)C(=Cc2ccc(N3CCOCC3)cc2)C(=O)N1 | n | n | u | 9.47µM | n | 25.1µM | u
COc1ccc(N2C(=O)/C(=C/c3ccc(C)o3)C(=O)NC2=S)cc1 | 22.4µM | n | x | 2.99µM | n | 15.8µM | 25.1µM
CC(=O)O[C@H]1C[C@H](O[C@H]2[C@@H](O)CC(O[C@H]3[C@@H](O)C[C@H](O[C@H]4CC[C@@]5(C)[C@H](CC[C@@H]6[C@@H]5CC[C@]5(C)[C@@H](C7=CC(=O)OC7)CC[C@]65O)C4)O[C@@H]3C)O[C@@H]2C)O[C@H](C)[C@H]1O[C@@H]1O[C@H](CO)[C@@H](O)[C@H](O)[C@H]1O (stereo partly drawn) | n | u | x | x | n | x | x
NC(N)=N/N=C/c1ccc(N2CCOCC2)cc1 | n | n | u | n | n | x | x
CC[C@H](C)[C@H](NC(=O)[C@@H](N)Cc1ccc(O)cc1)C(=O)NCC(=O)N[C@@H](CO)C(=O)N[C@@H](CCCN=C(N)N)C(N)=O | n | n | x | x | n | x | x
Cc1cccc(NC(=O)Cn2cc(C(=O)C3CC3)c3ccccc32)c1C | u | n | x | n | n | x | x
C[C@]12CCC(=O)C=C1CCc1ccc(O)cc12 | n | n | u | x | n | x | x
COc1ccc(OC)c(N2C(=O)NC(=O)/C(=C/c3ccc([N+](=O)[O-])s3)C2=O)c1 | 10µM | n | u | 4.74µM | n[10 µM] | 4.47µM | 7.08µM
O=C(c1ccc2c(c1)N(Cc1ccccc1)CCS2)N1CCC2(CC1)OCCO2 | n | n | x | n | n | x | x
Cc1ccc(CNCCc2ccc(F)cc2)s1 | n | n | x | n | n | x | x
COc1ccc(Cn2c(N)c(C(=O)NCc3ccco3)c3nc4ccccc4nc32)cc1OC | u | n | u | n | n | x | x
Cc1ccsc1/C=C1\C(=O)NC(=S)N(C)C1=O | 20µM | u | x | 2.99µM | 22.4µM | 11.2µM | 17.8µM
C[C@H]1C(=O)O[C@@H]2CCN3CC=C(COC(=O)[C@@](C)(O)[C@@]1(C)O)[C@H]23 | u | n | n | x | n | x | x
COc1cc(/C=C2\C(=O)NC(=O)N(c3ccccc3)C2=O)c([N+](=O)[O-])cc1OC | 39.8µM | n | u | 11.9µM | n | 15.8µM | 35.5µM
c1ccc(-c2nc(N3CCOCC3)s[n+]2-c2ccccc2)cc1 | 7.94µM | n | 1.78µM | 1.06µM | n | 0.159µM | 0.708µM
N#Cc1ccc(CN2CCC3(CC2)CCN(C(=O)Oc2ccccc2)CC3)cc1 | n | n | n | x | n | x | x
CC(=O)Nc1ccc(C=C2C(=O)NC(=O)NC2=O)cc1 | x | x | x | n | x | 15.8µM | 17.8µM
CCN1CCc2ccccc2C1 | n | n | x | n | n | x | x
CC(C)CC1C(=O)N2CCCC2C2(O)O[C@@](NC(=O)C3C=C4c5cccc6[nH]c(Br)c(c56)CC4N(C)C3)(C(C)C)C(=O)N12 (stereo partly drawn) | n | n | n | x | u | x | x
O=[N+]([O-])c1cccc(CN2CCN(Cc3ccc(Cl)cc3)CC2)c1 | u | n | u | n | n | x | x
O=C1NC(=O)C(=Cc2cc(Cl)ccc2OCc2ccc(C(=O)O)cc2)C(=O)N1 | 50.1µM | u | n | 7.52µM | u | 25.1µM | 31.6µM
COC(=O)c1ccc2ccn(CC(=O)NC(C)C)c2c1 | n | n | u | n | n | x | x
CCCN1CCCC2Cc3[nH]ncc3CC21 (stereo not drawn) | n | n | n | x | n | x | x
SMILES | Sfp inh | RORgamma inh | ALDH1A1 block | PLK1 PBD block | VP16 counter | TbPYK inh | TbPYK orthogonal | others
Cc1ccc(N2C(=O)NC(=O)/C(=C/c3ccc(-c4ccc(C(=O)O)c(Cl)c4)o3)C2=O)cc1 | 31.6µM | n | u | 1.34µM | n | 7.08µM | 14.1µM
CCN(CC)c1ccc(NC(=O)c2cccc(C)c2)cc1S(=O)(=O)Nc1ccccc1OC | 12.6µM | n | 14.1µM | 2.99µM | n | u | u
CCOP(=S)(OCC)Oc1cc(C)nc(N(CC)CC)n1 | n | n | x | x | n | x | x
O=C(CCn1c(=O)oc2ccccc21)N1CCC2(CC1)OCCO2 | n | n | u | n | n | n | n
COc1ccc(C[C@@H](N)c2ccc(OC)cc2)cc1 | x | x | n[13.5 µM] | x | x | x | x
C[N+]12CCC(CC1)C(=C(c1ccccc1)c1ccccc1)C2 | n | n | n | n | n | 25.1µM | 39.8µM
Nc1ccnn1C1CCNCC1 | 17.8µM | n | u | n | n | x | x | Sfp PPTase conf=u;Sfp PPTase gel=n
Cc1ccc(/C=C2\C(=O)NC(=S)N(c3cccc(F)c3)C2=O)o1 | 17.8µM | 11.2µM | x | 2.67µM | n | 15.8µM | 25.1µM
O=c1c2ccccc2[se]n1-c1ccccc1 | 0.794µM | 10µM | 0.224µM | 2.99µM | 11.2µM | 8.91µM | 6.31µM
C=CCSc1nnc(NC(=O)c2ccc(Cl)nc2)s1 | n | n | u | n | n | x | x
CN(C)c1ccc(/C=C/C=C2/C(=O)NC(=O)N(c3ccccc3)C2=O)cc1 | 44.7µM | u | u | u | n | 25.1µM | n
COc1ccc(/C=C2\C(=O)NC(=S)N(C)C2=O)cc1C | 17.8µM | n | 7.94µM | 1.19µM | n | u | u
Cc1c(N=Cc2c(O)n(CCc3ccc(F)cc3)c(=O)[nH]c2=O)c(=O)n(-c2ccccc2)n1C | n | n[0.365 µM] | u | n | x | x | x
O=C(Nc1cccc(F)c1)N1CCCC2(CCN(C(=O)Oc3ccccc3)CC2)C1 | n | n | n | x | n | x | x
Cc1[nH]cnc1CCN | n | n | n | x | n | x | x
CC[C@H](C)C(=O)O[C@@H]1[C@H](O)[C@@H]2[C@H](CN3C[C@@H](C)CC[C@@H]3[C@@]2(C)O)[C@@H]2C[C@@]34O[C@@]5(O)[C@@H](OC(=O)[C@](C)(O)CC)CC[C@@]3(C)[C@H]5[C@H](OC(C)=O)[C@@H](OC(C)=O)[C@H]4[C@]12O | n | n | n | x | n | x | x
C[C@]12CC[C@@H]3c4cc(O)c(O)cc4CC[C@H]3[C@@H]1CC[C@@H]2O | 3.98µM | 12.6µM | x | 21.2µM | u | 2.24µM | 3.55µM | Sfp PPTase conf=21µM;Sfp PPTase gel=6.17µM
CN1C(=O)NC(=O)/C(=C\C=C\c2ccccc2[N+](=O)[O-])C1=O | 17.8µM | 10µM | u | 1.19µM | u | 15.8µM | 31.6µM
O=C1NC(=O)C(=Cc2c(Cl)cccc2Cl)C(=O)N1 | x | x | x | 4.74µM | x | 25.1µM | 35.5µM
Cc1ccc(N2C(=O)NC(=O)/C(=C\c3ccoc3)C2=O)cc1 | u | n | u | u | n | u | u
